The panel holds about 79,000 compounds, 15% with a hit somewhere; the sample as a whole holds those more often. Active and inactive are the calls of the source. Cut-off read from the data, not from the text of the source: active = growth inhibition above about 70%; inactive = the rest.
Columns and labels:
[1] = NCI Yeast Anticancer Drug Screen. Data for the rad50 strain (AID 155);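 note: 0% = growth of vehicle-only cultures of the same strain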; conditions: S. cerevisiae rad50 strain growth inhibition, active compounds read high
How it was run: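 Yeast carrying a defined DNA repair defect were exposed to test compounds, and growth was compared with vehicle-treated controls to give percent inhibition.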

[2] = NCI Yeast Anticancer Drug Screen. Data for the mec2-1 strain (AID 157); conditions: S. cerevisiae mec2-1 strain, active compounds read high
How it was run: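 Cells of the genetically defined mec2-1 yeast strain are incubated with test compound. Inhibition of growth is calculated against vehicle-treated controls.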

[3] = NCI Yeast Anticancer Drug Screen. Data for the sgs1 mgt1 strain (AID 161);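 note: 0% = growth of cultures given vehicle only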; conditions: S. cerevisiae sgs1 mgt1 strain, active compounds read high
How it was run: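 Mutant yeast exposed to compound; growth scored against vehicle-only wells.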

[4] = NCI Yeast Anticancer Drug Screen. Data for the cln2 rad14 strain (AID 165);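 note: 0% = growth equal to vehicle treated cultures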; conditions: S. cerevisiae cln2 rad14 strain, active compounds read high
How it was run: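 The screen exposed genetically defined yeast (cln2 rad14) to test compounds and scored growth inhibition relative to vehicle-treated controls.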

[5] = NCI Yeast Anticancer Drug Screen. Data for the bub3 strain (AID 167); conditions: S. cerevisiae bub3 mutant strain, active compounds read high
How it was run: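 Compounds were applied to a genetically altered yeast strain carrying a cell-cycle control defect. Growth inhibition was scored against vehicle-treated controls.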

[6] = NCI Yeast Anticancer Drug Screen. Data for the mlh1 rad18 strain (AID 175); conditions: S. cerevisiae mlh1 rad18 strain growth inhibition, active compounds read high
How it was run: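 Compound-treated yeast growth, normalised to vehicle controls. Strain bears defined DNA repair mutations.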

[7] = at 5.0 µM (retest, dose inferred, filed as 0.5)
[8] = at 50.0 µM (retest, dose inferred, filed as 5.0)

Measured: growth inhibition

O[C@H](CNCCS)[C@@H](O)CNCCS
inactive: [1]; [7] -1% | [1]; [8] 14% | [2]; [7] 2% | [2]; [8] 28% | [2]; at 50.0 µM 54% | [3]; [7] -6% | [3]; [8] 27% | [4]; [7] 17% | [4]; [8] 7% | [4]; at 50.0 µM 28.5% | [5]; [7] -4% | [5]; [8] 17% | [5]; at 50.0 µM 40% | [6]; [7] -5% | [6]; [8] 3%
active: [1]; at 50.0 µM 78% | [3]; at 50.0 µM 80.1% | [6]; at 50.0 µM 79.3%

C/C(=N/NC(=S)Nc1cccc(Cl)c1)c1ccccn1
active: [1]; [7] 78% | [1]; [8] 97% | [1]; at 50.0 µM 79% | [2]; [7] 91% | [2]; [8] 97% | [2]; at 50.0 µM 86.7% | [3]; [7] 85% | [3]; [8] 97% | [3]; at 50.0 µM 87% | [4]; [7] 81% | [4]; [8] 96% | [4]; at 50.0 µM 88.2% | [5]; [7] 82% | [5]; [8] 96% | [5]; at 50.0 µM 90% | [6]; [7] 91% | [6]; [8] 97% | [6]; at 50.0 µM 90.1%

N#CC(C#N)=C/C=C/c1c(Cl)cccc1Cl
inactive: [1]; [7] 7% | [1]; [8] 41% | [2]; [7] 15% | [2]; [8] 58% | [2]; at 50.0 µM 46.9% | [3]; [7] 11% | [3]; at 50.0 µM 58.9% | [4]; [7] 29% | [4]; [8] 68% | [5]; [7] 25% | [5]; at 50.0 µM 69.6% | [6]; [7] 8% | [6]; [8] 66% | [6]; at 50.0 µM 57.1%
active: [1]; at 50.0 µM 71.2% | [3]; [8] 78% | [4]; at 50.0 µM 76.8% | [5]; [8] 79%

CC/C(C)=N/OC(=O)Nc1ccccc1
inactive: [1]; [7] 5% | [1]; [8] 0% | [1]; at 50.0 µM 39.1% | [2]; [7] -22% | [2]; [8] 5% | [2]; at 50.0 µM 17.2% | [3]; [7] 2% | [3]; [8] 20% | [3]; at 50.0 µM 64.7% | [4]; [7] 5% | [4]; [8] 8% | [4]; at 50.0 µM 11.2% | [5]; [7] -74% | [5]; [8] 2% | [5]; at 50.0 µM 0.05% | [6]; [7] 1% | [6]; [8] 14% | [6]; at 50.0 µM 34%
